Rows were chosen to be rich in hits. Some 2.8% of all compounds tested hit in one or more screens of this group.
GLP-1R inv ag: inverse agonists of human GLP-1 receptor; P43220; HEK293 GLP-1R CRE-luciferase, luminescence, 24 h; GLP-1R form is constitutively active; Potency, µM (doses to about 38.3 µM), for the others: top-dose activity change, negative = inhibition, most hits filed as inhibitors; hit rate 1.6% among 410,000; also: % is scaled to controls: 0 for no effect and ±100 for the full control effect; nearly all actives have a fitted effect of over 55% in size
Target sequence (P43220 whole entry, looked up): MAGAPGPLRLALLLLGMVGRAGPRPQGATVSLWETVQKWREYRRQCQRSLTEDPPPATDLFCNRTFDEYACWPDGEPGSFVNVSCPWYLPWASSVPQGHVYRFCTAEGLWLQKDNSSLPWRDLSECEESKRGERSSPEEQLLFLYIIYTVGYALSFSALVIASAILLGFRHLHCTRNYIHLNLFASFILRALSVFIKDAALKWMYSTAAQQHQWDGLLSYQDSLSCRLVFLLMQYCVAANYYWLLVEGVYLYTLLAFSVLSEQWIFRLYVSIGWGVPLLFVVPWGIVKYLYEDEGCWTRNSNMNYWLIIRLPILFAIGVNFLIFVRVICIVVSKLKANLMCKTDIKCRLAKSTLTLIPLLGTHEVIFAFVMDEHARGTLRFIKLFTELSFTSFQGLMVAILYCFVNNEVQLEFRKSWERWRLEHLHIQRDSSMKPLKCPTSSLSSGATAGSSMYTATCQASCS
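GLP-1R inverse agonism mode: basal reporter luminescence in engineered HEK293 cells measured after one day of compound exposure at 37 deg C, with a 12 min room-temperature detection step.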
BRCA1 expr up: BRCA1 expression activation. MCF7-BRCA1-FFLuc reporter, luminescence, 48 h; response scale: scaled: vehicle 0%, 10 µM genistein 100%. Potency, µM (series often up to 46.1 µM), inactives show at the highest dose activation, hits mostly activators. hit rate 1.1% among 380,000; also: nearly all actives have a fitted effect of over 80% in size
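Activators of BRCA1 expression were detected as increased firefly luciferase luminescence in engineered MCF7 cells after 48 h compound incubation. Signals were scaled to genistein 10 microM as full activation.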
GLP1R ag: agonists of human GLP-1 receptor; P43220; HEK293 GLP-1R CRE-luciferase, luminescence, 4-6 h; cells express a hypersensitive GLP-1R form; Potency, µM (doses to about 45.6 µM), for inactives: top-dose activation, most hits filed as activators; hit rate 0.007% among 380,000; also: % of control where 0% means no effect
Mito fusion yeast: blocks mitochondrial division or promotes mitochondrial fusion. hit rate 0.23% among 320,000. AID 485298. S. cerevisiae fusion-defective mutant growth rescue, CellTiterGlo 48 h. Potency, µM (titrated, usually from 46.1 µM), for the others: at the top dose growth rescue (activation), usual class: activators; also: % of control where 0% means no effect; nearly all actives have a fitted effect of over 45% in size
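Luminescent cell viability in 1536-well qHTS format served as the measure of rescued growth in ts fusion-mutant S. cerevisiae cultured on non-fermentable YPEG for 48 hours at 37C.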
HEK293 tox: cytotoxicity counter-screen for GLP-1 receptor inverse agonists; HEK293 cAMP-luciferase reporter cells, luminescence, 24 h; Potency, µM (top dose mostly 38.3 µM), for inactives: at the top dose activity change, negative = inhibition, usual class: inhibitors; hit rate 0.13% among 410,000; AID 624418;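 also: loss of luciferase light is scored as toxicity; % is scaled to controls: 0 for no effect and ±100 for the full control effect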
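To flag toxic compounds, the library was rerun on cells for 24 hr at 37 deg C and 5% CO2. Viability-linked luminescence was captured 12 min after adding luciferase detection reagent.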
* marks the source's active call; other numbers are inactive results; ? = inconclusive; . = not tested or not shown; [ ] = remark or other dose. Calls follow the shape of the dose curve; as a rule, active = well fitted curve in the direction sought with a large enough effect; inconclusive = small, poorly fitted or top-dose-only effect, or another doubt; inactive = no such curve, though single readings can be large; an effect the other way counts as inactive or inconclusive. Potency is read from the fitted curve at half-maximal effect.

SMILES | GLP-1R inv ag | BRCA1 expr up | GLP1R ag | Mito fusion yeast | HEK293 tox
O=C(c1ccc(=O)[nH]n1)N1CCN(S(=O)(=O)c2ccc3ccccc3c2)CC1 | 75.4% | -26.4% | 14.8% | -0.7% | 9.3%
COc1ccc(C(=O)NC(=S)NC(C)(C)C)cc1Br | ? | 11.2µM* | 5.7% | 2.3% | ?
CN(C)CCN1C(=O)C2C(C(=O)Nc3cc(Cl)cc(Cl)c3)C3C=CC2(O3)C1C(=O)NC1CCCCC1 (centres undefined) | 10µM* | 1.9% | 0.1% | 3.5% | -2.4%
COc1ccc(NC(=S)N2CCC(c3ccccc3)C2)cc1 (centres undefined) | ? | 2.82µM* | 1.6% | -22.5% | -20.4%
O=C(Nc1ccccc1F)C1CCN(S(=O)(=O)c2ccc3c(c2)CCCN3C(=O)C2CCC2)CC1 | -0.8% | . | . | . | -0.6%
CC(Cc1cccs1)NC(=O)Nc1cccc(Cl)c1 (centres undefined) | 11.2µM* | 25.7% | 2.0% | 1.8% | -2.0%
CCc1ccc(-c2ccc(SCC(=O)NCC3CCCO3)nn2)cc1 (centres undefined) | -27.6%[0.307 µM] | 2.51µM* | 0.4% | -0.6% | -2.1%[0.307 µM]
Cn1c(SCc2ccccc2F)nc2cccnc21 | 0.0% | 6.31µM* | 17.4% | -2.2% | -9.3%
Cc1ccc(-n2ncc3c(N4CCCCCC4)ncnc32)cc1C | ? | . | . | . | -0.5%
O=C(CSc1nnnn1C1CCCCC1)Nc1ccccc1N1CCOCC1 | 0.4% | 0.1% | 8.0% | 4.2% | -10.0%
COc1ccc(N=Nc2c(N)nn(C)c2N)cc1 | 39.1% | 2.51µM* | 8.2% | . | ?
O=C(Nc1cccc(-c2nnc(-c3ccco3)o2)c1)C(c1ccccc1)c1ccccc1 | 8.91µM* | -34.7% | -1.6% | 1.5% | 10.9%
COC(=O)C1(S(=O)(=O)c2cccc3nsnc23)CC1 | 6.0% | -8.9% | -12.1% | -3.1% | -17.1%
CN(C)c1ccc(N=NS(=O)(=O)O)cc1 | . | . | -2.2%[96 µM] | . | .
O=C(Nc1ccc(C(=O)N2CCC(O)(c3ccc(Cl)c(C(F)(F)F)c3)CC2)cc1)c1ccc(Br)o1 | 10µM* | -20.4% | -3.1% | 3.6% | -1.5%
CCOc1ccc2oc(C(=O)NCC3CCCO3)c(C)c2c1 (centres undefined) | 24.2% | 8.91µM* | 3.5% | 0.6% | -2.6%
CSCCC1NC(=O)N(CC(=O)Nc2c(Cl)cc(Cl)cc2Cl)C1=O (centres undefined) | -28.3% | 1.0% | 4.0% | -2.3% | 8.4%
Cc1nc(-c2ccccc2)sc1C1(C)CC(c2ccccc2F)=NO1 (centres undefined) | ? | 83.1% | -4.3% | . | 6.2%
Cc1nc2ccc(NC(=O)CS(=O)(=O)c3ccc(F)cc3)cc2s1 | 1.8% | 11.2µM* | 8.2% | -14.4% | -1.9%
Cc1ccc(C(=O)OCC(=O)N2CCCCCC2)c(O)c1 | ? | 12.6µM* | 4.2% | 4.1% | 1.2%
CCN(CC(O)c1cccc(O)c1)C(=O)C12CC3CC(CC(C3)C1)C2 (centres undefined) | ? | 8.8% | 12.6µM* | -2.0% | 0.3%
CC(C)N(CCCNC(=O)c1nn(C)c2c1CS(=O)(=O)c1ccccc1-2)Cc1ccccc1 | ? | 9.0% | 2.5% | -2.1% | -6.1%
COC(=O)Cn1c(SCc2ccccc2)nc2ccccc21 | -5.0% | 7.94µM* | 15.7% | 1.6% | 76.8%
CCc1ccc(NC(=O)CO/N=C(\C)c2cc3ccccc3o2)cc1 | 11.2µM* | -0.7% | 14.6% | 21.7% | -0.8%
Cc1c(OCc2ccccc2)c(=O)ccn1Cc1ccc(Cl)cc1 | ? | -73.0% | 10.5% | 12.8% | 0.6%
SMILES | GLP-1R inv ag | BRCA1 expr up | GLP1R ag | Mito fusion yeast | HEK293 tox
CCCC(=O)n1nc(-c2ccc(Cl)cc2)nc1SC | 0.0% | 73.4% | 1.2% | 2.3% | -13.2%
CCOC(=O)C1CCN(c2c(C(=O)c3ccc(OC)cc3)cnc3ccccc23)CC1 | -27.4% | -15.5% | . | . | 1.5%
Cc1cc(-c2nc3ccccc3s2)ccc1N | 7.94µM* | -51.4% | -16.0% | . | 19.5%
CCN(CC)c1ccc(/C=N/NC(=O)c2ccc3nc[nH]c3c2)c(O)c1 | 15.0% | -74.7% | 22.1% | -2.5% | 417.0%
O=C(C[C@@H]1C/C=C\C[C@@H](Cc2ccc(F)cc2)C(=O)OC[C@@H]2CCCN2C1=O)NCCO | 1.3% | -1.5% | -2.1% | . | 0.1%
O=C(CN(Cc1ccco1)Cc1ccco1)Nc1cc(S(=O)(=O)N2CCCCC2)ccc1Cl | 10µM* | -47.8% | -2.9% | 20.3% | -3.3%
Cc1ccc2c(c1)c(N=Nc1cccc(C(=O)O)c1)c(O)n2C | -5.7% | 94.5% | -0.2% | 1.7% | -9.7%
Cc1ccc(CSC2=Nc3ccccc3C3=NC(CC(=O)NCc4ccco4)C(=O)N23)cc1 (centres undefined) | 7.5% | 19.7% | 6.4% | 14.1% | -6.1%
Cc1ccc(-c2cc(C(=O)N3CCN(c4ccccc4O)CC3)c3ccccc3n2)o1 | ? | 4.47µM* | 4.8% | 0.3% | 5.1%
CC1(c2ccc(O)cc2)NC(=O)N(c2ccccc2)N1 (centres undefined) | 3.16µM* | ? | 3.3% | -1.1% | -9.0%
CCN(CC)c1ccc(/C=C/c2nccc3ccccc23)cc1 | . | -27.6% | . | . | .
O=c1oc(CCCO)cc2ccc(C#Cc3ccsc3)cc12 | 50.3% | 56.2% | 20.2% | 27.4% | -23.1%
Cc1cccc(C(=O)OCC(=O)c2ccc3c(c2)OCO3)c1O | -14.4% | 6.31µM* | -16.2% | -1.2% | -9.3%
CCCCN(CCCC)CCNC(=O)CNC(=O)c1cccs1 | 0.0% | 4.3% | -15.6% | 31.6µM* | -23.6%
CCOC(=O)c1c(CSc2ccccc2)n(C)c2cc(Br)c(OCC(O)CNC(CO)(CO)CO)cc12 (centres undefined) | 8.91µM* | -87.2% | 0.4% | 12.9% | ?
Cc1ccc(NC(=O)Cc2ccc(-c3ccccc3)cc2)nc1 | 10µM* | -3.0% | 3.6% | 3.9% | -22.6%
CC12CC3(C)CC(C)(C1)CC(NC(=O)N1CCCC1)(C2)C3 | 10µM* | -34.4% | -5.0% | 5.3% | -21.9%
COc1ccc(C2N(c3ccc(Cl)cc3)N=C(C(C)=O)N(C)N2C(C)=O)cc1 (centres undefined) | 10µM* | -40.5% | 8.8% | -6.3% | 15.5%
CC(C)OC(=O)CSc1nc(Cc2ccccc2)nc2ccccc12 | 12.6µM* | -32.9% | 15.5% | ? | 4.4%
Cc1cccc(-n2c(SCC(=O)Nc3ncc(Cl)cc3Cl)nc3ccccc32)c1 | ? | -39.1% | 19.7% | 22.4µM* | -5.4%
COc1cccc(C(=O)N2CCc3c([nH]c4ccccc34)C2c2ccc(SC)cc2)c1 (centres undefined) | 7.94µM* | . | . | . | -13.2%
Oc1ccccc1/C=N/NC(=S)NC1CC2C=CC1C2 (centres undefined) | 7.94µM* | 0.0% | ? | -2.6% | 0.0%
Cc1nn2c(N3CCN(C4CCCC4)CC3)cc(C(C)(C)C)nc2c1-c1ccccc1 | 4.6% | 4.8% | -5.6% | -2.3% | 13.6%
COc1ccc(S(=O)(=O)Nc2cc(Cl)ccc2OC)cc1 | 1.41µM* | -92.0% | -1.5% | 1.5% | -25.7%
COc1ccc(/C(N)=N/OC(=O)CSc2ccc(C)cc2)cc1 | -8.3% | 30.2% | 7.3% | 2.6% | -9.1%
Cc1ccccc1NC(=S)NCCSc1ccc(Cl)cc1 | ? | -21.2% | 13.7% | 2.2% | ?
Cc1[nH]c2ccccc2c1C1=NNC(=Nc2ccc(F)cc2)SC1 | 11.2µM* | -52.2% | -1.7% | 20.2% | ?
